Screens from PubChem.
TRHR agonist = qHTS for Small Molecule Agonists and Allosteric Enhancers of Human TRH Receptor: Primary Screen for Agonists. Thyrotropin-releasing hormone receptor (Homo sapiens), P34981. actives 0.18% (n = 360,000). TRHR cells, calcium flux fluo-8, FDSS agonist mode. activation, % at 2 µM; note: 0% is about no effect
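Fluo-8-loaded TRHR cells; 10 s baseline, compound added, kinetic Ca2+ fluorescence read 1/s, agonist mode.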
TRHR PAM = qHTS for Small Molecule Agonists and Allosteric Enhancers of Human TRH Receptor: Primary Screen for Enhancers | Thyrotropin-releasing hormone receptor (Homo sapiens), P34981 | TRHR cells, fluo-8 calcium fluorescence, EC20 TRH enhancement | enhancement, % at 2 µM | actives 0.66% (n = 360,000) | AID 493056, 2011; in the data active = enhancement above about 30%; note: 0% is about no effect
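TRHR-expressing cells loaded with fluo-8 calcium dye were read kinetically (ex 480/em 530) during compound addition, then stimulated with an EC20 of TRH (10 nM final). Enhancement of the Gq-mediated intracellular calcium response was scored.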
D1 potentiator = Potentiators of Human D1 Dopamine Receptor: qHTS; D(1A) dopamine receptor (Homo sapiens), P21728; HEK293 TREx D1 cells, calcium flux, dopamine EC20 potentiation; potentiation, % at 10 µM; actives 0.036% (n = 360,000); AID 504651, 2011; in the data active = potentiation above about 30%; note: 0% is about no effect
Target sequence (P21728 whole entry, looked up): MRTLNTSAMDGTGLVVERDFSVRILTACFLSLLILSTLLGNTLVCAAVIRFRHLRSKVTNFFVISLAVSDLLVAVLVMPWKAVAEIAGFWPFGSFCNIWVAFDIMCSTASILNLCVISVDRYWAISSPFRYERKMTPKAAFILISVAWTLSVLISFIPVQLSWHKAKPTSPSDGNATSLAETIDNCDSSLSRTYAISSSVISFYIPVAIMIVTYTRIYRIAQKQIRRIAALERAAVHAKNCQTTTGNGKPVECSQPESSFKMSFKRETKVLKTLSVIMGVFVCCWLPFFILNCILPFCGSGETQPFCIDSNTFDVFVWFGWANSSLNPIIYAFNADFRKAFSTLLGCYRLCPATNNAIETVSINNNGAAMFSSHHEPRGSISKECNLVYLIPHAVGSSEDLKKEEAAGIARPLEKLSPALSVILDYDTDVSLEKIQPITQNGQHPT
D1 agonist = Allosteric Agonists of the Human D1 Dopamine Receptor: qHTS; activation, % at 2 µM; HEK293 T-REx D1 cells, calcium flux, agonist mode; actives 1% (n = 360,000); D(1A) dopamine receptor (Homo sapiens), P21728; AID 504660, 2011; note: 0% is about no effect
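Agonism was scored from calcium flux recorded over 180 s (1 read/s) after pintool compound addition, following a 10-cycle baseline. Cells were inducible force-coupled HEK293 TREx D1, plated overnight at 30 C and loaded with no-wash calcium dye.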
D1 antag = Antagonist of Human D 1 Dopamine Receptor: qHTS | D(1A) dopamine receptor (Homo sapiens), P21728 | actives 3.2% (n = 360,000) | HEK293 TREx D1 cells, calcium flux, dopamine EC80; stronger effect = lower value | activity change, negative = inhibition, % at 10 µM; in the data active = activity change below about -30%; note: % is set by controls: 0 for no effect and ±100 for the full control effect
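Antagonism measured as reduced calcium response to an EC80 dopamine addition following 180 s compound pre-read; cells were inducible HEK293 Trex D1 plated overnight at 30 C, read kinetically at 1 cycle/sec.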
Starred values were filed as active, the others as inactive; · = no result shown; ! = not confirmed by another sample. The list is not random: actives were taken first. Their share in the collection is about 4.6%. Cut-off read from the data, not from the text of the source, unless noted: active = activation above about 30%; inactive = the rest.

SMILES	TRHR agonist	TRHR PAM	D1 potentiator	D1 agonist	D1 antag
CSc1ccccc1C(=O)C1CCCN(Cc2ccncc2)C1 (stereo not drawn)	-1.1	40.1*	-3.5	3.6	-12.6
Cc1ccccc1-c1nn2c(=O)cc(CN3CCN(C(=O)COc4ccccc4Cl)CC3)nc2s1	-0.3	11.4	-2.9	-1.8	-34.8*
CCOc1cc2c(cc1OCC)-n1cccc1C(c1ccc(F)c(OC)c1)NC2 (stereo not drawn)	3.9	-10.1	-6.2	65.7*	-42.5*
O=c1[nH]c(O)c(/C=C2/C=CC(c3cc(Cl)ccc3Cl)=N2)c(=O)[nH]1	26.5	-16.5	5.6	72.5*	-7.0
COC(=O)C1=C(c2ccc3ccccc3c2)C[C@@H]2CC[C@H]1N2C(=O)NCc1ccc(C(F)(F)F)cc1	1.1	13.0	1.0	3.6	20.2
CCC(=O)N1CC(=O)Nc2ccc(C)cc2C1c1ccc(F)cc1 (stereo not drawn)	-0.3	0.4	1.1	2.0	9.0
Cc1ccc(/C=C2\C(=O)NC(=S)N(c3ccc(F)cc3)C2=O)o1	1.8	12.7	5.1	8.5	-15.0
Cc1ccc(NC(=O)CN2C(=O)CN=C(c3ccccc3)c3ccccc32)cc1	0.5	-1.7	1.8	2.3	5.0
C=CCN1CCc2cccc3c2[C@H]1Cc1ccc(O)c(O)c1-3	0.2	3.6	4.5	31.8*	-89.7*
O=P(Nc1ccccc1)(Oc1ccccc1)Oc1ccccc1	-0.3	16.9	4.9	2.1	1.8
CCN(CC)C(=O)c1ccc(NC(=O)Cn2nc(-c3ccc(C)cc3)c3ccccc3c2=O)cc1	0.0	16.1	-0.6	-1.9	-0.5
COC(=O)C1=C(c2cccc(C#N)c2)C[C@@H]2CC[C@H]1N2C(=O)NC1Cc2ccccc2C1	0.5	-5.1	-4.8	1.3	-41.0*
CC[C@@H](CO)NC(=O)[C@@H]1C=C2c3cccc4c3c(cn4C)C[C@H]2N(C)C1	14.9	-4.1	-2.8	18.0	-76.8*!
Cc1cc(NC(=O)c2cccn(Cc3cccc([N+](=O)[O-])c3)c2=O)no1	0.3	-17.7	-0.3	1.4	·
COc1cc(/C=C/c2nc3ccccc3c(=O)n2-c2ccc(Br)c(C)c2)ccc1O	15.9	-11.9	-0.5	16.5	-0.3
COc1ccc2c(c1OC)CN1CCc3cc4c(cc3C1C2)OCO4 (stereo not drawn)	0.5	-3.8	-9.3	1.3	-80.1*
Oc1ccc(CC2CC3CCN2CC3)cc1O (stereo not drawn)	0.4	3.6	-4.0	-0.5	-9.9
O=C1CC(c2ccc(F)cc2)c2c(c3ccccc3oc2=O)O1 (stereo not drawn)	0.8	1.1	-0.7	-0.4	-13.3
Cc1ccc(S(=O)(=O)NCC2CCC(C(=O)N3CCC4(CC3)OCCO4)CC2)cc1 (stereo not drawn)	0.6	1.5	-13.1	4.5	-55.2*
Cc1nnc(NC(=O)c2cccn(Cc3ccc(Cl)cc3)c2=O)s1	0.2	-8.5	0.8	0.7	4.7
CCOc1cc(CNC(C)C(O)c2ccccc2)cc(Cl)c1OCC (stereo not drawn)	1.3	2.7	-4.7	38.5*	-6.2
Cc1ccc(-n2c(/C=C/c3ccc(Br)s3)nc3ccccc3c2=O)cc1	0.0	-11.4	0.8	1.4	4.8
Cc1ccc(Cl)cc1NC(=O)N(Cc1ccc2c(c1)OCO2)C1CCN(Cc2ccccc2)CC1	2.8	-3.1	0.6	21.2	-8.3
COc1ccccc1OP(=O)(Nc1ccc(Br)cc1)Oc1ccccc1OC	0.5	5.9	-4.5	5.7	-46.6*
O=C1NC(=O)N(c2ccccc2)C(=O)/C1=C/c1ccc(Sc2ccccc2)o1	2.2	-1.7	0.8	0.3	8.1
SMILES	TRHR agonist	TRHR PAM	D1 potentiator	D1 agonist	D1 antag
CCN(CC)c1ccc(N=Cc2c(O)n(Cc3ccccc3)c(=O)[nH]c2=O)cc1	-0.7	4.3	-3.9	36.6*!	-4.5
COC(=O)C1=C(c2ccc(C(C)=O)cc2)C[C@@H]2CC[C@H]1N2C(=O)NCc1ccc(C(F)(F)F)cc1	6.9	-0.3	-2.3	47.9*	-41.4*
COC(=O)C1=C(c2ccc(OC)c(OC)c2)C[C@@H]2CC[C@H]1N2C(=O)NC1CC1	0.1	-0.6	1.1	0.6	·
Brc1ccc2c(c1)C(OC1CN3CCC1CC3)c1ccccc1CS2 (stereo not drawn)	0.5	0.9	-9.1	28.4	-36.1*
Cc1cccc(-n2nc(C)c3c2NC(=O)CSC3c2ccccc2Cl)c1 (stereo not drawn)	0.5	-3.9	-1.4	-0.9	0.7
COC(=O)C1=C(c2cccc(C#N)c2)C[C@@H]2CC[C@H]1N2C(=O)N1CCCCC1	-0.3	-0.2	-2.0	1.1	-37.2*
Cc1ccc2nc(NC(=O)c3cccn(Cc4ccc(Cl)cc4)c3=O)sc2c1	0.0	21.4	1.6	0.1	30.1
CCOc1ccccc1-n1c(O)c(C=Nc2ccc(N(CC)CC)cc2)c(=O)[nH]c1=O	22.0	-2.4	-0.6	36.9*	10.3
COc1cc(O)c(C(=O)O)c(-c2cc(O)c(O)cc2C)c1	-0.6	0.6	-0.1	1.1	-30.9*
O=C(Nc1ccc2c(c1)OCCO2)c1cccn(Cc2cccc(F)c2)c1=O	0.1	0.1	1.9	1.4	·
CCC1(CC)C(=N)N(C)C(=O)NC1=O	-2.3	-4.2	-8.9	3.9	-12.1
O=C1NC(=O)C(=Cc2ccc(N3CCOCC3)o2)C(=O)N1	7.1	0.7	-3.0	8.4	8.8
CCN(CC)c1ccc(N=Cc2c(O)n(-c3ccccc3)c(=O)[nH]c2=O)cc1	-1.2	4.4	-0.8	86.1*	-1.4
CCc1ccc(N2C(=O)NC(=O)C(CCc3ccncc3)(CCc3ccncc3)C2=O)cc1	0.5	1.1	0.8	1.6	-0.6
O=[N+]([O-])c1ccc(NC2CCCC2)c2ccncc12	-1.3	35.1*	-0.8	12.6	-21.8
N#Cc1ccc(NC(=O)CN2C(=O)NC3(CCCCCCC3)C2=O)cc1Cl	0.3	-0.3	1.9	1.8	-56.8*
CN(N=O)c1cc(O)ccc1O	1.5	4.0	-3.5	2.7	-2.4
Oc1ccc(C[C@H]2NCCc3cc(O)c(O)cc32)cc1O	0.3	5.2	-9.9	2.4	-90.2*
Nc1ccccc1C(=O)OCC(=O)c1ccc2c(c1)OCCO2	-0.5	7.1	-13.1	12.5	-33.0*
COC(=O)C1=C(c2cccc(C#N)c2)C[C@@H]2CC[C@H]1N2C(=O)NC1CC1	0.2	-0.9	-0.3	1.0	·
CCC1(CC)C(=O)N(C)C(=O)NC1=NC	0.0	1.1	6.5	0.3	-34.6*
COc1ccc2[nH]c(C)c(CCNCc3cn(C)c4ccccc34)c2c1	3.4	-5.6	-11.2	41.2*	-54.9*
Cc1cc(OC(C)C(=O)NCc2ccncc2)c2c3c(c(=O)oc2c1)CCC3 (stereo not drawn)	-1.0	0.8	-2.1	1.8	-2.7
